FBW7 act: FBW7 E3 ligase activators, primary screen, biochemical, AlphaScreen, human | F-box/WD repeat-containing protein 7 (Homo sapiens), Q969H0 | AlphaScreen FBW7–phospho-cyclin E peptide binding, activator screen | normalized activity (activation), % at 26.1 µM | actives 0.13% (n = 650,000) | AID 1259310, 2017; in the data active means normalized activity above about 1.9%;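 further: purified mutant Fbw7 with reduced substrate affinity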
Target sequence (Q969H0 whole entry, looked up): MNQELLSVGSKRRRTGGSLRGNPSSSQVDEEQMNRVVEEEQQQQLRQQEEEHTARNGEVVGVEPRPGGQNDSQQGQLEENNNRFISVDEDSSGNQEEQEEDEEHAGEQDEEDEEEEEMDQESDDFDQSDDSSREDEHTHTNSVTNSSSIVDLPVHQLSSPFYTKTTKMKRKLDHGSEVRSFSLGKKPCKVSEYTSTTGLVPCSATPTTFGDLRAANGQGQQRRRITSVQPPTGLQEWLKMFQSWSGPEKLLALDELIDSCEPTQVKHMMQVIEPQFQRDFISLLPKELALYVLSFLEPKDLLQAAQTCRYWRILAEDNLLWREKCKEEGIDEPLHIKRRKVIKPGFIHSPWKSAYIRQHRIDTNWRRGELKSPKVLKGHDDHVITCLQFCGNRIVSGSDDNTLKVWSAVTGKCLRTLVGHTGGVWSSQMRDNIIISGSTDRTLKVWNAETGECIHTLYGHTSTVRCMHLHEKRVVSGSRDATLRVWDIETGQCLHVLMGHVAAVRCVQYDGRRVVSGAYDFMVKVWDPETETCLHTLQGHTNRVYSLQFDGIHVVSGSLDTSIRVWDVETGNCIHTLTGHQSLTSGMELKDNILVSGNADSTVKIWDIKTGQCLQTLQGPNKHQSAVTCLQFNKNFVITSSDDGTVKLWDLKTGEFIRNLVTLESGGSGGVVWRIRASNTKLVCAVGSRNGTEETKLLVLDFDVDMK
MITF primary: MITF inhibitors, primary screen, biochemical, AlphaScreen, human | Microphthalmia-associated transcription factor (Homo sapiens), O75030 | AlphaScreen MITF homodimerization, bead proximity signal | inhibition, % at 2.6 µM | actives 0.91% (n = 650,000) | AID 1259374, 2018; in the data active means inhibition above about 50%;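 further: 0% = vehicle wells with protein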
GPR151 ag: activators of human GPR151, primary screen, cell-based, PathHunter beta-arrestin, luminescence; activation, % at 11.2 µM; actives 1% (n = 650,000); G-protein coupled receptor 151 (Homo sapiens), Q8TDV0; AID 1508602, 2020; PathHunter beta-arrestin GPR151 cells; in the data active means activation above about 4.9%;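 further: 0% = median of compound wells and 100% = cells with positive control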
TEAD-YAP block: TEAD-YAP interaction inhibition, primary screen, TEAD-YAP interaction inhibitor project, luminescence, HEK-TIYL cells; TEAD-Gal4/YAP UAS-luciferase luminescence; inhibition, % at 9.12 µM; actives 1.4% (n = 640,000); AID 1259422, 2018; in the data active means inhibition above about 32%;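 further: 0% = median of test compound wells and 100% = reference inhibitor wells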
Active calls of the source: *; . = not tested or not shown. Compounds with a hit are over-represented: about 3.4% of the library has one in this group of screens.

SMILES | FBW7 act | MITF primary | GPR151 ag | TEAD-YAP block
Cc1sc(N)nc1-c1ccc2c(c1)CC(C)N2S(C)(=O)=O (configuration not stated) | 0 | 4 | -2 | 7
O=C(/C=C/c1ccc(-c2ccc([N+](=O)[O-])cc2)o1)N1CCOCC1 | 0 | 9 | 1 | -4
N#Cc1c(N2CCCCC2)nc(-c2ccco2)c2c1CCCC2 | 0 | 16 | 0 | 14
O=C(c1cc(COc2ccc3ncccc3c2)on1)N1CCC(N2CCSCC2)CC1 | 0 | -10 | 1 | 43*
O=C(O)CNc1cc(N2CCCCCC2)c2noc3c2c1C(=O)c1ccccc1-3 | -1 | 61* | -5 | 77*
Cn1c(Nc2nc(NCc3nc4ccccc4[nH]3)c3ncn(C4CCCCC4)c3n2)nc2ccccc21 | 0 | -9 | -2 | 34*
COc1cc(C2CC(=O)Nc3cc4c(cc32)OCO4)cc(OC)c1OC (configuration not stated) | 0 | -7 | 0 | 49*
O=C(Nc1nonc1-c1nc2ccccc2n1Cc1c(F)cccc1Cl)c1ccccc1Cl | 0 | -8 | 1 | 65*
COCc1cc(C)nc2sc(C(=O)Nc3cc(Cl)ccc3O)c(N)c12 | 0 | 1 | 1 | -14
CCCNc1ccc2ncc(-c3cccc(C(N)=O)c3)n2n1 | 0 | 13 | 0 | 33*
COCCNC(=O)C(=O)NCC1OCCCN1S(=O)(=O)c1ccc(OC)c(C)c1 (configuration not stated) | 0 | 9 | 1 | 15
Cc1sc2ncnc(Sc3nnc4ccccn34)c2c1C | 0 | 10 | 3 | -6
O=C1/C(=C/c2cccnc2)CCC/C1=C\c1cccnc1 | 0 | -17 | 0 | 87*
COc1ccc(-n2nc3c(c2NC(=O)c2cc([N+](=O)[O-])ccc2Cl)CSC3)cc1 | 0 | 13 | 2 | 61*
CN(C)c1ccc(N=Cc2ccccc2)cc1 | 0 | 19 | 0 | 23
O=C(Cn1cc(/C=C2/C(=O)Nc3cc(Cl)ccc32)c2ccccc21)NCC1CCCO1 (configuration not stated) | 0 | -5 | 0 | 10
COC(=O)c1sc(SC)nc1Nc1ccnc(Nc2cc(OC)ccc2OC)c1 | 0 | 9 | 5 | 48*
O=C1CCCN1Cc1cc(Cl)c2cccnc2c1O | 0 | 64* | 1 | 9
Fc1ccccc1CN1CCCCCC1 | 0 | 16 | 0 | 1
O=C(Nc1cccc(-n2cnnn2)c1)C1CCCN(Cc2cc3ccccc3o2)C1 (configuration not stated) | 0 | 3 | 0 | 41*
CCOc1ccc(-c2nn3c(COc4ccccc4)nnc3s2)cc1 | 0 | 4 | 0 | 5
COC(=O)c1c(C)[nH]c(-c2csc(N)n2)c1C | 0 | 13 | 0 | 51*
C=CCSC(=C(C#N)C#N)c1cc2c([nH]1)CCCC2 | 0 | 10 | -1 | 51*
CCc1cc2c(=O)c(-c3ccc4c(c3)OCCO4)coc2cc1OCC(N)=O | 1 | 5 | 2 | 19
CCn1c(-c2ccc(Cl)cc2)csc1=Nc1ccc(NC(C)=O)cc1 | 0 | 22 | 0 | 80*
SMILES | FBW7 act | MITF primary | GPR151 ag | TEAD-YAP block
Nc1ccc(-c2cnc3c(Nc4ccccc4)nccn23)cc1 | 0 | 7 | -3 | 53*
CCCCNC(C)C1COc2ccccc2O1 (configuration not stated) | 0 | 9 | 0 | 3
COc1ccc(-c2nc3ccccc3c(=O)n2NCc2ccc(O)cc2)cc1OC | 0 | 18 | 1 | 40*
CCOC(=O)c1sc2ncnc(Nc3cccc(C)c3)c2c1C | 0 | 8 | -1 | 1
CCCCCOc1ccc(CSCCN)cc1 | 0 | -7 | 0 | 65*
N#CC1=C(N)OC2=C(C(=O)CCC2)C1c1ccc(O)c(O)c1 (configuration not stated) | 0 | 4 | 0 | 0
COc1cc(C(=O)Oc2ccc3c(=O)c(Oc4ccc(C(C)(C)C)cc4)coc3c2)cc(OC)c1OC | 0 | -6 | -1 | 80*
COc1ccc(-n2ncc3c(N(C)C4CCCCC4)ncnc32)cc1 | 0 | -3 | 2 | 93*
CCOC(=O)c1cc(C(C)C)sc1NC(=O)/C=C/C(=O)O | 0 | 13 | 0 | 45*
CCSc1ccccc1C(=O)Nc1nnc(-c2cc(C)oc2C)o1 | -1 | 4 | -1 | -6
O=c1c(-c2ccc3c(c2)OCCO3)coc2cc(O)ccc12 | 1 | -5 | -1 | 55*
CC(C)(C)CC(=O)NCC(c1ccco1)N1CCN(c2ccc(F)cc2)CC1 (configuration not stated) | 0 | 12 | 1 | 6
O=C(Cc1ccccc1)n1nc(NCc2cccs2)nc1NCc1cccs1 | 0 | -6 | -1 | -10
COc1ccc(COCC(O)CN2CCN(C(C)=O)CC2)cc1 (configuration not stated) | 0 | 22 | -1 | 1
CCc1nn2cc(-c3ccccc3)nc2s1 | 0 | 10 | -10 | 74*
CC(C)n1cnc2c(NCc3ccccc3)nc(N3CCN(Cc4ccc5c(c4)OCO5)CC3)nc21 | 0 | 0 | 0 | -3
CCOC(=O)N1CCN(C(=S)Nc2ccccc2Cl)CC1 | 0 | 1 | 2 | 3
O=C(Nc1ccc(Oc2ccccc2)cc1)c1ccc(F)c(S(=O)(=O)NC2CCCCCC2)c1 | 0 | 17 | 0 | 50*
CN(C)c1ccc(/C=C/c2ccc([N+](=O)[O-])cc2)cc1 | 0 | 11 | 0 | -6
N#CC1=C(N)N(c2ccccc2)S(=O)(=O)c2cc([N+](=O)[O-])ccc21 | 0 | 14 | -1 | 56*
CCCNc1nc(Nc2ccc(-n3ccnc3)cc2)nc2c1ncn2-c1ccccc1 | 0 | 3 | 2 | 49*
Cc1ccc(C)c(/C=C2\SC(N)=NC2=O)c1 | 0 | -2 | 0 | -7
COc1cc(OCC(=O)O)cc(OC)c1OC | 0 | 14 | 3 | 0
CSc1ncccc1C(=O)NCc1ccc(S(N)(=O)=O)cc1 | 0 | -19 | -1 | 4
